In PubChem BioAssay (NCATS):

Target: Lysosomal acid glucosylceramidase (Homo sapiens) (UniProt P04062)
Assay: Glucocerebrosidase-p2 (AID 348)
Settings: purified GBA, blue fluorogenic substrate, 40 min; in the data active means potency below about 10 µM; inactive means the rest
Procedure, shortened: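 Compounds titrated from 0.6 nM upwards against 0.2 nM enzyme in pH 5.9 citric acid/KH2PO4, taurocholate, tween-20; blue fluorogenic substrate 80 uM, 40 min room temperature, stopped and read Ex 365/Em 440 for AC50.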
Potency means the concentration at half of the fitted maximal effect.

Sequence of Lysosomal acid glucosylceramidase (Homo sapiens) (P04062 whole entry, looked up): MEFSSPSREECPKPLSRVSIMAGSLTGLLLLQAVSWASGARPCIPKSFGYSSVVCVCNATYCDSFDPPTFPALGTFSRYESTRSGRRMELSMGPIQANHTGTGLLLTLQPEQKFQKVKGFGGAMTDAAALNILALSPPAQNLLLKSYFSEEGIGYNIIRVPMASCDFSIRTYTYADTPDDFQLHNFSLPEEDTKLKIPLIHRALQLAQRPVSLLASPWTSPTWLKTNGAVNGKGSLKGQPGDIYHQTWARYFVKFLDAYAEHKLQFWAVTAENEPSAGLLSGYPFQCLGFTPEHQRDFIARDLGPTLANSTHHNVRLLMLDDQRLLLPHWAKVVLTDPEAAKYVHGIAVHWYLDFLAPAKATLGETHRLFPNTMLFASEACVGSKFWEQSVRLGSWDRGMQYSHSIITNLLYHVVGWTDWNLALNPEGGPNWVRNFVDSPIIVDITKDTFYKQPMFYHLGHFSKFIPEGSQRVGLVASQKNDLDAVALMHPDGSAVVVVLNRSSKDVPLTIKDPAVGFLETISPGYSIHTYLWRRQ

Potency, inactive:
COC(=O)CC[C@@H](C)[C@@H]1CC[C@@H]2[C@@H]3CC[C@H]4C[C@@H](O)CC[C@@]4(C)[C@@H]3CC[C@]21C > 11.4 µM, N#CCCn1c(=O)c(-c2ccccc2)nc2cnc(N3CCNCC3)nc21 > 11.4 µM, OC[C@H](S)CS > 11.4 µM, O=C(O)c1[nH]c(=O)[nH]c(=O)c1CN1CCCCC1 > 11.4 µM, COc1ncc2nc(-c3cc(F)cc(F)c3)c(=O)n(CCc3ccccc3)c2n1 > 11.4 µM, O=C(O)c1cc(-c2ccc(-c3ccccc3)cc2)nc2cc3ccccc3cc12 > 11.4 µM, COc1cc(N=Nc2cccc(S(N)(=O)=O)c2)c2ccccc2c1N > 11.4 µM, CC(CO)(CO)N=Cc1cc(I)cc(I)c1O > 11.4 µM, Cc1cc(O)c(C(C)C)cc1C1(c2cc(C(C)C)c(O)cc2C)OC(=O)c2ccccc21 > 11.4 µM, C[N+]1(C)[C@@H]2CC(OC(=O)[C@@H](CO)c3ccccc3)C[C@@H]1[C@H]1O[C@H]12 (some centres not stated) > 11.4 µM, CC(C)c1ccc(O)c(O)c(=O)c1 (tested in a mixture with another compound) > 11.4 µM, O=C1C=C(N2CCN(c3ccccn3)CC2)C(=O)c2c(O)ccc(O)c21 > 11.4 µM
